Results published in PMC9911399, “Two distinct binding modes provide the RNA-binding protein RbFox with extraordinary sequence specificity”.
Positions count from the first letter of the chain named. The full ranking holds about 16,000 sequences; the median of “ka relative to ugcaugu” is about 0.0091, and the highest 2% start at about 0.032. The full list was thinned out, with the highest values kept by preference.

T1: RBFOX1 RRM (Homo sapiens, UniProt Q9NWB1 109-208)
T1 sequence: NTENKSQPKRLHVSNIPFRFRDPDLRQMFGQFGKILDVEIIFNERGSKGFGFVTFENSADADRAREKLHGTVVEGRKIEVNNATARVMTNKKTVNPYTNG

B1: CUCUACU (DNA:RNA)
RNA: GGGAGACCGGAAUUCAGAUUGUCCCUCUACUUUAAAUCCCGUCGUAGCCACCA
DNA 1: CAATCTGAATTCCGGTCTCCC
DNA 2: TGGTGGCTACGACGGGATT
B2: GUCAUUG (DNA:RNA)
RNA: B1 RNA with C25G, U28A, A29U, C30U, U31G
DNA 1: CAATCTGAATTCCGGTCTCCC
DNA 2: TGGTGGCTACGACGGGATT
B3: UGAUGGC (DNA:RNA)
RNA: B1 RNA with C25U, U26G, C27A, A29G, C30G, U31C
DNA 1: CAATCTGAATTCCGGTCTCCC
DNA 2: TGGTGGCTACGACGGGATT
B4: UGGCUGC (DNA:RNA)
RNA: GGGAGACCGGAAUUCAGAUUGUCCUGGCUGCUUAAAUCCCGUCGUAGCCACCA
DNA 1: CAATCTGAATTCCGGTCTCCC
DNA 2: TGGTGGCTACGACGGGATT
B5: CGGCUGA (DNA:RNA)
RNA: B4 RNA with U25C, C31A
DNA 1: CAATCTGAATTCCGGTCTCCC
DNA 2: TGGTGGCTACGACGGGATT
B6: UGCUGGC (DNA:RNA)
RNA: B4 RNA with G27C, C28U, U29G
DNA 1: CAATCTGAATTCCGGTCTCCC
DNA 2: TGGTGGCTACGACGGGATT
B7: GUGCUGA (DNA:RNA)
RNA: B4 RNA with U25G, G26U, C31A
DNA 1: CAATCTGAATTCCGGTCTCCC
DNA 2: TGGTGGCTACGACGGGATT
B8: CGGCUGC (DNA:RNA)
RNA: B4 RNA with U25C
DNA 1: CAATCTGAATTCCGGTCTCCC
DNA 2: TGGTGGCTACGACGGGATT
B9: GUCCUGA (DNA:RNA)
RNA: B4 RNA with U25G, G26U, G27C, C31A
DNA 1: CAATCTGAATTCCGGTCTCCC
DNA 2: TGGTGGCTACGACGGGATT
B10: UGAUUCG (DNA:RNA)
RNA: B4 RNA with G27A, C28U, G30C, C31G
DNA 1: CAATCTGAATTCCGGTCTCCC
DNA 2: TGGTGGCTACGACGGGATT
B11: UGGCUGA (DNA:RNA)
RNA: B4 RNA with C31A
DNA 1: CAATCTGAATTCCGGTCTCCC
DNA 2: TGGTGGCTACGACGGGATT
B12: ACUAAUA (DNA:RNA)
RNA: B1 RNA with C25A, U26C, C27U, U28A, C30U, U31A
DNA 1: CAATCTGAATTCCGGTCTCCC
DNA 2: TGGTGGCTACGACGGGATT
B13: UCAUCUC (DNA:RNA)
RNA: B4 RNA with G26C, G27A, C28U, U29C, G30U
DNA 1: CAATCTGAATTCCGGTCTCCC
DNA 2: TGGTGGCTACGACGGGATT
B14: ACUUGAA (DNA:RNA)
RNA: B1 RNA with C25A, U26C, C27U, A29G, C30A, U31A
DNA 1: CAATCTGAATTCCGGTCTCCC
DNA 2: TGGTGGCTACGACGGGATT
B15: UAACAGC (DNA:RNA)
RNA: B4 RNA with G26A, G27A, U29A
DNA 1: CAATCTGAATTCCGGTCTCCC
DNA 2: TGGTGGCTACGACGGGATT
B16: CCUUGGA (DNA:RNA)
RNA: B1 RNA with U26C, C27U, A29G, C30G, U31A
DNA 1: CAATCTGAATTCCGGTCTCCC
DNA 2: TGGTGGCTACGACGGGATT
B17: UGAGAAC (DNA:RNA)
RNA: B4 RNA with G27A, C28G, U29A, G30A
DNA 1: CAATCTGAATTCCGGTCTCCC
DNA 2: TGGTGGCTACGACGGGATT
B18: GACUAUG (DNA:RNA)
RNA: B1 RNA with C25G, U26A, C30U, U31G
DNA 1: CAATCTGAATTCCGGTCTCCC
DNA 2: TGGTGGCTACGACGGGATT
B19: UAACGUU (DNA:RNA)
RNA: B4 RNA with G26A, G27A, U29G, G30U, C31U
DNA 1: CAATCTGAATTCCGGTCTCCC
DNA 2: TGGTGGCTACGACGGGATT
B20: GCACCGC (DNA:RNA)
RNA: B4 RNA with U25G, G26C, G27A, U29C
DNA 1: CAATCTGAATTCCGGTCTCCC
DNA 2: TGGTGGCTACGACGGGATT
B21: GCACCCG (DNA:RNA)
RNA: B1 RNA with C25G, U26C, C27A, U28C, A29C, U31G
DNA 1: CAATCTGAATTCCGGTCTCCC
DNA 2: TGGTGGCTACGACGGGATT
B22: CGCGUCG (DNA:RNA)
RNA: B1 RNA with U26G, U28G, A29U, U31G
DNA 1: CAATCTGAATTCCGGTCTCCC
DNA 2: TGGTGGCTACGACGGGATT
B23: GCACGCG (DNA:RNA)
RNA: B1 RNA with C25G, U26C, C27A, U28C, A29G, U31G
DNA 1: CAATCTGAATTCCGGTCTCCC
DNA 2: TGGTGGCTACGACGGGATT
B24: CGCCACG (DNA:RNA)
RNA: B1 RNA with U26G, U28C, U31G
DNA 1: CAATCTGAATTCCGGTCTCCC
DNA 2: TGGTGGCTACGACGGGATT
B25: GCACGCU (DNA:RNA)
RNA: B1 RNA with C25G, U26C, C27A, U28C, A29G
DNA 1: CAATCTGAATTCCGGTCTCCC
DNA 2: TGGTGGCTACGACGGGATT
B26: GCGCACG (DNA:RNA)
RNA: B1 RNA with C25G, U26C, C27G, U28C, U31G
DNA 1: CAATCTGAATTCCGGTCTCCC
DNA 2: TGGTGGCTACGACGGGATT
B27: GCGCAGA (DNA:RNA)
RNA: B4 RNA with U25G, G26C, U29A, C31A
DNA 1: CAATCTGAATTCCGGTCTCCC
DNA 2: TGGTGGCTACGACGGGATT
B28: CGCACGC (DNA:RNA)
RNA: B4 RNA with U25C, G27C, C28A, U29C
DNA 1: CAATCTGAATTCCGGTCTCCC
DNA 2: TGGTGGCTACGACGGGATT
B29: GCACGUC (DNA:RNA)
RNA: B4 RNA with U25G, G26C, G27A, U29G, G30U
DNA 1: CAATCTGAATTCCGGTCTCCC
DNA 2: TGGTGGCTACGACGGGATT
B30: GCGUCCG (DNA:RNA)
RNA: B1 RNA with C25G, U26C, C27G, A29C, U31G
DNA 1: CAATCTGAATTCCGGTCTCCC
DNA 2: TGGTGGCTACGACGGGATT
B31: GCGCACC (DNA:RNA)
RNA: B4 RNA with U25G, G26C, U29A, G30C
DNA 1: CAATCTGAATTCCGGTCTCCC
DNA 2: TGGTGGCTACGACGGGATT

The binders below were run against T1, RBFOX1 RRM (assay: EMSA; HiTS-Eq, 1 nM pool, 10 min; buffer printed only for the single-RNA assays: 10 mM Tris pH 7.5, 150 mM NaCl, 3.4 mM EDTA, 0.001% NP-40, 30 C). Details: tags: His6 N-terminal (pET28a); label: 5' 32P.
Summary of the method: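 Purified RbFox RRM, wild type or mutant, was incubated for 10 min in 50 µL with 1 nM of a 5′-radiolabelled RNA pool carrying 7 randomized nucleotides, whose flanks were annealed to DNA oligonucleotides, over a series of increasing protein concentrations. Unbound RNA was resolved on 8% native PAGE, cut out, reverse-transcribed, barcoded by PCR and sequenced on an Illumina HiSeq 2500. Relative association constants were derived from changes in read counts for each RNA species versus the control reaction and normalised to the cognate motif.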
With B1 the binding signal was 0.00629 KA relative to UGCAUGU. B2 was tested, and the binding signal was 0.0126 KA relative to UGCAUGU. For B3, the binding signal was 0.0129 KA relative to UGCAUGU. With B4 the binding signal was 0.0373 KA relative to UGCAUGU. B5 was tested, and the binding signal was 0.022 KA relative to UGCAUGU. In the case of B6, the binding signal is reported as 0.0238 KA relative to UGCAUGU. With B7 the binding signal was 0.0323 KA relative to UGCAUGU. In the case of B8, the binding signal is reported as 0.018 KA relative to UGCAUGU. For B9, the binding signal was 0.0213 KA relative to UGCAUGU. With B10 the binding signal was 0.0228 KA relative to UGCAUGU. For B11, the binding signal was 0.036 KA relative to UGCAUGU. B12 was tested, and the binding signal was 0.00101 KA relative to UGCAUGU. B13 was tested, and the binding signal was 0.00423 KA relative to UGCAUGU. For B14, the binding signal was 0.0101 KA relative to UGCAUGU. In the case of B15, the binding signal is reported as 0.00375 KA relative to UGCAUGU. With B16 the binding signal was 0.00739 KA relative to UGCAUGU. With B17 the binding signal was 0.0124 KA relative to UGCAUGU. For B18, the binding signal was 0.0187 KA relative to UGCAUGU. With B19 the binding signal was 0.00814 KA relative to UGCAUGU. For B20, the binding signal was 0.00949 KA relative to UGCAUGU. In the case of B21, the binding signal is reported as 0.00754 KA relative to UGCAUGU. B22 was tested, and the binding signal was 0.0133 KA relative to UGCAUGU. B23 was tested, and the binding signal was 0.0376 KA relative to UGCAUGU. With B24 the binding signal was 0.0114 KA relative to UGCAUGU. In the case of B25, the binding signal is reported as 0.0317 KA relative to UGCAUGU. B26 was tested, and the binding signal was 0.062 KA relative to UGCAUGU. For B27, the binding signal was 0.0118 KA relative to UGCAUGU. B28 was tested, and the binding signal was 0.0306 KA relative to UGCAUGU. For B29, the binding signal was 0.0416 KA relative to UGCAUGU. In the case of B30, the binding signal is reported as 0.0136 KA relative to UGCAUGU. B31 was tested, and the binding signal was 0.0133 KA relative to UGCAUGU.
